This is a sample that favours compounds with a hit; in the whole collection about 19% have one here.
HT1080NT lethal: kills 2HG-producing HT-1080-NT fibrosarcoma cells; HT-1080-NT fibrosarcoma viability, CellTiter-Glo ATP luminescence, 48 h; Potency, µM (series often up to 46.1 µM), usual class: cytotoxic; 1.6% of 360,000 active;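 note: NT is the 2HG producing partner of a matched IDH1 knockdown line; nearly all actives have a fitted effect of over 55% in size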
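Viability by CellTiter-Glo luminescence after 48 h compound exposure at 37C of HT-1080-NT cells (750/well, RPMI, 5% FBS). % activity scaled between DMSO wells and medium-only wells, then curve-fitted and categorized by curve class.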
DT40 TDP1 CPT: DT40-hTDP1 cell growth loss with CPT; chicken DT40 Tdp1-/-;hTDP1 cells + 20 nM CPT, ATP luminescence, 48 h; Potency, µM (top dose mostly 46.2 µM), hits mostly inhibitors; 12% of 420,000 active; note: nearly all actives have a fitted effect of over 55% in size
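Cell growth measured by CellTiter-Glo luminescence after a minimum 48 h, 37 C compound exposure with 20 nM CPT in Tdp1-knockout DT40 cells stably expressing hTDP1, seeded 400/well; qHTS titration format.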
KB-V1 MDR tox: kills drug-selected multidrug resistant KB-V1 cells. Potency, µM (series often up to 46.1 µM), actives largely listed as cytotoxic. KB-V1 MDR cells viability, CellTiter-Glo, 72 h. 3.4% of 400,000 active; note: nearly all actives have a fitted effect of over 60% in size
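Cytotoxicity via CellTiter-Glo luminescence after 72 h compound exposure at 37 degrees C. Cells: drug-selected KB-V1 line, DMEM phenol-red free plus 10% FBS. Compounds tested at multiple concentrations; normalized data fitted to concentration-effect curves.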
HT1080 IDH1KD tx: toxicity to HT-1080 IDH1 knockdown cells (counter line). Potency, µM (series often up to 46.1 µM), usual class: cytotoxic. HT-1080 IDH1 knockdown viability, ATP luminescence, 48 h. 2% of 360,000 active. AID 686971
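Luminescent ATP read-out (CellTiter-Glo, 10 min at room temperature) after 48 h compound exposure at 37 °C gave viability of IDH1-knockdown HT-1080 cells. Activity was normalised to DMSO and cell-free wells, then fitted as concentration-response curves.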
KB-3-1 tox: kills parental KB-3-1 adenocarcinoma cells. Potency, µM (highest dose often 46.1 µM), actives largely listed as cytotoxic. 1.4% of 400,000 active. AID 1347075. KB-3-1 viability, CellTiter-Glo ATP luminescence, 72 h; note: nearly all actives have a fitted effect of over 60% in size
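Here the drug-naive KB-3-1 line serves as comparator for MDR sub-line selectivity; cells received compound titrations, 72 h at 37 °C, then CellTiter-Glo readout.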
TDP1 cell noCPT: qHTS for Inhibitors of human tyrosyl-DNA phosphodiesterase 1 (TDP1): qHTS in cells in absence of CPT. 15% of 420,000 active. DT40 Tdp1-/- hTDP1 cells, no CPT, ATP luminescence, 48 h. Potency, µM (top dose mostly 46.2 µM), hits mostly inhibitors; note: nearly all actives have a fitted effect of over 55% in size
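Growth of hTDP1-complemented DT40 Tdp1-knockout cells is measured by ATP luminescence after at least 48 hr compound exposure at 37 °C, with DMSO substituting for the 20 nM CPT used in the parallel screen.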
Large screens that a line does not name were inactive. Calls come from the whole dose curve; as a rule, active = well fitted curve in the direction sought with a large enough effect; inconclusive = small, poorly fitted or top-dose-only effect, or another doubt; inactive = no such curve, though single readings can be large; an effect the other way counts as inactive or inconclusive.

CC/C(O)=C1\C(=O)CC(c2ccccc2)CC1=NCCc1c(C)[nH]c2ccc(C)cc12 (stereo unspecified)	DT40 TDP1 CPT inconclusive, TDP1 cell noCPT 23µM
Cc1cn(CC(=O)NCCCN2CCCC2=O)c(=O)[nH]c1=O	none
Cc1cc(N2CCCC2=O)ccc1S(=O)(=O)NCCOc1ccccc1	DT40 TDP1 CPT 18µM, TDP1 cell noCPT 15µM
COc1ccc(NC(=O)N(C)C[C@H]2Oc3ncc(Br)cc3C(=O)N([C@H](C)CO)C[C@@H]2C)cc1	none
CC(=O)N1c2ccc(S(=O)(=O)N3CCC(C(=O)NCc4ccccc4)CC3)cc2CC1C (stereo unspecified)	DT40 TDP1 CPT inconclusive
CCCc1cc(C(=O)Nc2cccc3ccccc23)n(C)n1	DT40 TDP1 CPT inconclusive, TDP1 cell noCPT inconclusive
N=c1nc2n(cc1F)C1OC(CO)C(O)C1O2 (stereo unspecified)	DT40 TDP1 CPT 0.13µM, HT1080 IDH1KD tx inconclusive, KB-3-1 tox inconclusive, TDP1 cell noCPT 0.13µM
COc1ccc(C(C)(NC(C)=O)c2nc(-c3cccnc3)cs2)cc1 (stereo unspecified)	DT40 TDP1 CPT inconclusive
O=C1c2ccccc2NC2(CCCCC2)N1N=C1CCCCC1	none
N#CC(=C=[N-])C1=C(C#N)C(c2ccccc2F)C([n+]2ccccc2)C(O)(C2CC2)N1 (stereo unspecified)	KB-3-1 tox inconclusive
Cc1cc(C(=O)N2CCN(S(=O)(=O)c3ccccc3F)CC2)c(C)o1	DT40 TDP1 CPT inconclusive, TDP1 cell noCPT inconclusive
COc1ccc2cnnc(SCC(=O)Nc3ccccc3)c2c1OC	KB-V1 MDR tox 2.9µM, TDP1 cell noCPT inconclusive
COc1ccc(-c2nc3ccccc3c(=O)n2NC(=S)N(C)C)cc1	DT40 TDP1 CPT 12µM, TDP1 cell noCPT 12µM
NC(=O)C1CCN(c2ncc(-c3cccc(N4CCOCC4)c3)s2)CC1	none (no result: HT1080NT lethal, DT40 TDP1 CPT, HT1080 IDH1KD tx, TDP1 cell noCPT)
O=C(c1cccc(F)c1)N1CCC[C@@]2(CCN(c3ccncc3)C2)C1	none (no result: HT1080NT lethal, KB-V1 MDR tox, HT1080 IDH1KD tx, KB-3-1 tox)
Cc1ccc(S(=O)(=O)N2CCCN(C)c3nc4ccccc4nc32)cc1	DT40 TDP1 CPT inconclusive, KB-V1 MDR tox 16µM, TDP1 cell noCPT 16µM
COc1cc(/C=C2\CCC/C(=C\c3ccc(O)c(OC)c3)C2=O)ccc1O	HT1080NT lethal 18µM, DT40 TDP1 CPT 7.1µM, KB-V1 MDR tox inconclusive, HT1080 IDH1KD tx 5.8µM, KB-3-1 tox inconclusive, TDP1 cell noCPT 8.2µM
CCOC(=O)N1CCN(C(=O)CSc2nnc(-c3ccc(C)c(C)c3)o2)CC1	DT40 TDP1 CPT inconclusive, TDP1 cell noCPT 14.6µM
CC(C)(C)CNC(=O)C1(C)CCN1C(=O)Cc1ccc(C(C)(C)C)cc1 (stereo unspecified)	DT40 TDP1 CPT inconclusive, TDP1 cell noCPT inconclusive
Cn1nnnc1SCCNCc1cc(Cl)ccc1OCc1ccccc1	DT40 TDP1 CPT 26µM, KB-V1 MDR tox 5.2µM, TDP1 cell noCPT 23µM
CCOc1ccc(S(=O)(=O)NCCC(=O)N2CCN(c3ncccn3)CC2)cc1	KB-V1 MDR tox 18µM, TDP1 cell noCPT inconclusive
Cc1csc(NC(=O)c2ccc3nc[nH]c3c2)n1	DT40 TDP1 CPT inconclusive, TDP1 cell noCPT 23.1µM
CN(Cc1ccccc1)C(=O)COC(=O)c1ccc(Cl)cc1N	DT40 TDP1 CPT 10µM, TDP1 cell noCPT inconclusive

Compound activity (PubChem)
